Assay outcomes from PubChem BioAssay.
The list is not random: actives were taken first. Their share in the collection is about 11%.
Pf growth 96h: Primary qHTS for delayed death inhibitors of the malarial parasite plastid, 96 hour incubation | actives 6.9% (n = 320,000) | P. falciparum luciferase reporter growth, 96 h | Potency, µM (highest dose often 28.7 µM), for inactives: at the highest dose activity change, negative = inhibition, most hits filed as inhibitors; further: potency means the concentration at half of the fitted maximal effect; on the % scale 0 is the no-effect control and ±100 the full control effect
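Luminescence readout: decreased luciferase signal marks inhibited growth of reporter-expressing P. falciparum in infected red cells (2% hematocrit, 0.05% parasitemia final), exposed to compound two generations (96 h, 37 C, 5% CO2).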
HCV inhibitor: qHTS Assay for Inhibitors of Hepatitis C Virus (HCV) | Huh7.5.1 HCVcc-Cre infection, luciferase reporter, 44 h | Potency, µM (top dose mostly 41.8 µM), inactives show at the highest dose activity change, negative = inhibition, hits mostly inhibitors | AID 651820, 2012 | actives 3.4% (n = 340,000); further: potency means the concentration at half of the fitted maximal effect; on the % scale 0 is the no-effect control and ±100 the full control effect
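After 44 h co-culture of compound, cells and HCVcc-Cre (~0.5 moi), substrate is added for 15 min at room temperature and luciferase measured over 15 sec. Cells were seeded at 1,000/well and pre-cultured 4 h.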
NS1 function inh: qHTS Assay for Inhibitors of Influenza NS1 Protein Function; Potency, µM (highest dose often 46.1 µM), for the others: at the top dose activity, positive = more growth; actives 0.4% (n = 270,000); AID 2326, 2010; calls by dose curve; further: potency means the concentration at half of the fitted maximal effect; actives are rising curves; nearly all actives have a fitted effect of over 50% in size
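Compounds were scored for reversing the slow growth caused by influenza A NS1 in S. cerevisiae, measured by optical density at 600 nm. Assay medium contained 2% galactose at pH 6.0; NS1-free yeast of the same strain were the positive control.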
Vaccinia mCherry: qHTS for Stage-Specific Inhibitors of Vaccinia Orthopoxvirus: mCherry Reporter Primary qHTS. Vaccinia virus mCherry reporter infection, fluorescence. Potency, µM (highest dose often 36.5 µM), without a hit: top-dose activity change, negative = inhibition, actives largely listed as inhibitors. actives 0.63% (n = 310,000); calls by dose curve; tested in A549 cells; further: potency means the concentration at half of the fitted maximal effect; on the % scale 0 is the no-effect control and ±100 the full control effect; nearly all actives have a fitted effect of over 35% in size
Pf growth 48h: Primary qHTS for delayed death inhibitors of the malarial parasite plastid, 48 hour incubation. Potency, µM (titrated, usually from 28.7 µM), for the others: at the top dose activity change, negative = inhibition, actives largely listed as inhibitors. AID 504832, 2011. P. falciparum luciferase growth in erythrocytes, 48 h. actives 5.9% (n = 310,000); further: potency means the concentration at half of the fitted maximal effect; on the % scale 0 is the no-effect control and ±100 the full control effect
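Erythrocytes infected with P. falciparum carrying an integrated firefly luciferase reporter (2% hematocrit, 0.1% parasitemia final) were exposed to compounds in RPMI 1640 with 0.5% Albumax at 37 C, 5% CO2. Growth inhibition was scored as reduced luminescence.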
Vaccinia Venus: qHTS for Stage-Specific Inhibitors of Vaccinia Orthopoxvirus: Venus Reporter Primary qHTS; Vaccinia virus Venus reporter expression, fluorescence; Potency, µM (series often up to 36.5 µM), without a hit: at the highest dose activity change, negative = inhibition, actives largely listed as inhibitors; actives 0.46% (n = 330,000); AID 720580, 2013; calls by dose curve; tested in A549 cells; further: potency means the concentration at half of the fitted maximal effect; on the % scale 0 is the no-effect control and ±100 the full control effect; nearly all actives have a fitted effect of over 30% in size
NS1 inh valid: Assay for Inhibitors of Influenza NS1 Protein Function: Hit Validation; shares compounds with NS1 function inh; influenza NS1 function cell assay, 15-point titration; activity change, negative = inhibition, % at 32.9 µM; 1,400 tested, under 10 active; AID 492980, 2010; calls by dose curve; further: 0% is about no effect
Flu PR8 replic: Assay for Inhibitors of Influenza NS1 Protein Function: Influenza virus replication assay in MDCK cells infected with virus A/PR/8/34. virus titer (log TCID50), log10 TCID50 at 5 µM. actives 30% (n = 95). MDCK infected influenza A/PR/8/34, virus titer TCID50; hits give low values. shares compounds with NS1 function inh; call rule not given here
The depositor's hits bear a star; i = inactive; u = inconclusive; x = no result shown; [ ] = another dose, or the depositor's remark. Unless noted, the call rests on the fitted dose curve; in most records, active means well fitted inhibition curve with a large enough effect; inconclusive means small, poorly fitted or top-dose-only effect, or another doubt; inactive means no such curve, though single readings can be large or run the other way.

SMILES	Pf growth 96h	HCV inhibitor	NS1 function inh	Vaccinia mCherry	Pf growth 48h	Vaccinia Venus	NS1 inh valid	others
Cc1cccc2sc(NNC(=O)c3ccc(S(=O)(=O)N4CCc5ccccc5C4)cc3)nc12	5.22µM*	u	12.6µM*	u	u	u	u
Cc1ccc(C)c(NC(=O)CN2CCN(C3CCCCC3)C(=O)C2=O)c1	x	x	x	-13.3%	x	-3.8%	x
CC1=C(C(=O)OC(C)C)C(c2cccc([N+](=O)[O-])c2)n2c(cc(=O)[nH]c2=S)N1 (stereo unspecified)	-1.3%	-3.9%	11.2µM*	-8.9%	12.2%	-6.2%	36.2
NS(=O)(=O)c1ccc(N/N=C/c2ccccc2C(=O)O)c([N+](=O)[O-])c1	3.2%	-11.7%	x	6.4%	44.1%	-8.0%	x
COc1ccc(OC)c(NC(=O)c2ccccc2NS(=O)(=O)c2cccc3cccnc23)c1	11.3%	-7.5%	14.1µM*	x	u	-13.1%	6.0
COc1ccc(S(=O)(=O)N2CCN(C(=O)C3CC3)CC2)cc1	u	6.3%	u	-6.7%	-8.5%	0.0%	-2.1
COC(=O)[C@]1(C)N[C@H](c2ccc(-c3cccc(Cl)c3)cc2)[C@@H]2C(=O)N(C)C(=O)[C@@H]21	x	23.9%	x	u	x	-12.7%	x
O=C(Nc1ccccc1)N1CCCN(c2c(Cl)cncc2Cl)CC1	u	-29.1%	-3.8%	-15.2%	u	-11.7%	x
CC1CCN(C(=O)CSc2nc3ccccc3c(=O)n2Cc2ccc3c(c2)OCO3)CC1	x	u	u	x	u	x	u
COc1cc(/C=N/NC(=O)c2sc3nc(C)cc(C)c3c2N)ccc1O	u	-28.3%	u	-14.3%[7.34 µM]	u	-9.5%[7.34 µM]	4.6
COC(=O)C1=C(C)N(Cc2ccc(C)cc2)C(=O)/C1=C\c1ccc(O)c(OC)c1	-24.6%	-6.0%	10µM*	x	-6.4%	u	u
O=C(CCCOc1ccc(Cl)cc1)N1CCOCC1	260.2%	18.0%	11.2µM*	i	24.0%	-11.5%	-21.4
Cc1cccnc1NC(=O)C(C)N1C(=O)c2ccccc2C1=O (stereo unspecified)	12.5%	20.9%	1.0%	-1.7%	13.6%	1.0%	x
COc1ccc(OC)c(S(=O)(=O)N2CCCC2C(=O)N2CCc3ccccc3C2)c1 (stereo unspecified)	2.0%	5.3%	u	-14.8%	1.8%	-12.0%	u
C=CCOC(=O)/C(=C/c1cccnc1)NC(=O)c1ccccc1	33.9%	13.1%	10.4%	x	8.7%	x	x
O=C(OCc1ccccc1)N1CCC2CC1c1cc(-c3ccccc3)ccc12 (stereo unspecified)	x	-17.1%	x	-26.8%	x	3.3%	x
COCCNC(=O)C1CC(c2cccc(OC)c2)=NO1 (stereo unspecified)	-19.6%	17.2%	4.1%	-16.5%	16.6%	-3.3%	x
O=C(Nc1cccc2ccccc12)c1ccccc1NS(=O)(=O)c1cccc2cccnc12	12.3%	3.2%	11.2µM*	-8.4%	-5.3%	-3.0%	u
Cc1onc(-c2ccccc2)c1C(=O)Nc1nnc(N(C)Cc2ccccc2)s1	-22.6%	8.0%	7.94µM*	15.5%	x	-1.5%	12.9
O=C(NCc1ccccn1)c1ccc(OC2CCN(Cc3ccccc3)CC2)cc1	62.8%	11.1%	-10.6%	i	-5.5%	-11.1%	x
CC(=O)c1cccc(NC(=O)NCc2cccnc2)c1	-13.4%	29.3%	8.7%	-12.8%	23.6%	-17.5%	x
Cc1ccc(OCCOc2cccc(Br)c2)c([N+](=O)[O-])n1	63.6%	-9.9%	-9.4%	-10.4%	98.5%	-17.9%	x
COC(=O)c1ccc(CNC(=O)c2cc3ccccc3oc2=O)cc1	9.4%	6.8%	-3.0%	i	0.0%	-19.3%	x
C=CCC(O)(CCN1CCCCC1)c1ccccc1 (stereo unspecified)	40.6%	-6.4%	-0.8%	x	12.6%	-15.4%	x
Cc1cc2cc(CNC(=O)Nc3cccc(Cl)c3)ccc2n1C	2.3%	-6.7%	u	-9.7%	-8.6%	21.9%	16.3
SMILES	Pf growth 96h	HCV inhibitor	NS1 function inh	Vaccinia mCherry	Pf growth 48h	Vaccinia Venus	NS1 inh valid	others
CCCCC(=O)Nc1ccc2c(c1)nc1n2CCSC1	x	-3.7%	8.91µM*	x	133.9%	x	-11.8
CN(c1ccccc1)S(=O)(=O)c1ccc2[nH]c(=O)oc2c1	8.8%	3.2%	u	-11.3%	2.2%	-13.6%	8.7
O=C(Nn1c(SCc2cccc([N+](=O)[O-])c2)nc2ccccc2c1=O)c1ccccc1	5.6%	-10.4%	14.1µM*	i	179.0%	-6.9%	-7.4
CC(C)NS(=O)(=O)c1ccc(OCC(=O)Nc2cccc(F)c2)cc1	41.6%	-26.8%	u	x	-10.6%	x	17.6
COc1ccc(C2c3c(ncn(Cc4ccco4)c3=N)Oc3ccc4ccccc4c32)cc1 (stereo unspecified)	u	u	u	-15.3%	u	-25.8%	x
N=c1c2c(n(Cc3ccc(F)cc3)c3c1CCC3)CCC2	-7.7%	7.7%	1µM*	-28.6%	0.117µM*	-29.1%	-29.3
CN(c1ccccc1)S(=O)(=O)c1ccc(Cl)c(C(=O)Nc2nc3ccccc3[nH]2)c1	6.57µM*	u	10µM*	-7.2%	u	u	38.4
O=[N+]([O-])c1ccccc1S(=O)(=O)Oc1ccccc1/C=N/n1cnnc1	1.85µM*	2.9%	20µM*	-9.5%	-19.8%	-18.8%	-30.1
O=C(c1ccc(Cl)c([N+](=O)[O-])c1)N(Cc1cccc(Cl)c1)C1CCS(=O)(=O)C1 (stereo unspecified)	8.4%	u	-2.3%	i	-1.2%	-7.5%	x
CCC(C)(C)n1nnnc1C(c1cccnc1)N1CCC(Cc2ccccc2)CC1 (stereo unspecified)	u	7.3%	-3.1%	-6.8%	11.3%	-16.4%	x
CCN1CCN(CCCNC(=O)C2CCCN(c3nnc(-n4cccc4)s3)C2)CC1 (stereo unspecified)	u	0.5%	5.01µM*	x	2.1%	-18.2%	-20.9
C[C@H]1CN([C@@H](C)CO)C(=O)c2cccc(NC(=O)Nc3ccc(C(F)(F)F)cc3)c2O[C@@H]1CN(C)S(=O)(=O)c1ccccc1	x	u	x	-13.5%	x	u	x
COc1cc(C(c2c(C(=O)O)[nH]c3ccccc23)c2c(C(=O)O)[nH]c3ccccc23)ccc1OCc1ccccc1	13.1µM*	23.9%	6.31µM*	-30.0%	-0.4%	-9.2%	-0.2
CCN(CC)CCCNC(=O)c1ccc2c(=O)n(CCc3ccccc3)c(=O)[nH]c2c1	x	x	x	-0.6%	x	-7.2%	x
Cc1cc(C)c(S(C)(=O)=O)c(Oc2ccccc2C)n1	29.5%	22.5%	1µM*	-4.5%	u	-4.9%	-5.4
